M1 PAM: potentiates human M1 receptor response to acetylcholine. hit rate 0.088% among 360,000. activation, % at 3 µM. P11229. AID 588819. CHO-K1 hM1, Fluo-8 calcium fluorescence, ACh EC20; 0% = ACh EC20, 100% = maximal ACh; in the data active means activation above about 19%, passing the limit was not always enough
Target sequence (P11229 whole entry, looked up): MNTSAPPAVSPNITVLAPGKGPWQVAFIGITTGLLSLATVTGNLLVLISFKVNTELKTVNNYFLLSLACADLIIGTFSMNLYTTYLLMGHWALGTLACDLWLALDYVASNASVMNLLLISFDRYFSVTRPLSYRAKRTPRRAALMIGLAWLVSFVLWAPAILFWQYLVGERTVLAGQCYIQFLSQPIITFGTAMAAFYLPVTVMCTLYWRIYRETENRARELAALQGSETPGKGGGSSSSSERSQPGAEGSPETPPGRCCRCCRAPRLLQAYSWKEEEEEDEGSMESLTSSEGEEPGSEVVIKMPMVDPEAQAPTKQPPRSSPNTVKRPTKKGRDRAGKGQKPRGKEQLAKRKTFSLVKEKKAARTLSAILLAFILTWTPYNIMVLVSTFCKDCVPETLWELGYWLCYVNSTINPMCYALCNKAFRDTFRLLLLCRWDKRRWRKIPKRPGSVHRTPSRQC
M1 ag parental: M1 agonist counterscreen hit in parental CHO-K1 cells; Fluo-8 calcium fluorescence; scaled to maximal ATP response, vehicle zero; hit rate 0.48% among 360,000; AID 602248; activation, % at 3 µM; in the data active means activation above about 15%;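 further: untransfected CHO-K1 host cells lacking M1 receptor as counterscreen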
M1 ag: agonists of human M1 muscarinic receptor | P11229 | CHO-K1 hM1, Fluo-8 calcium fluorescence, agonist mode; 0% DMSO, 100% acetylcholine EC100 | activation, % at 3 µM | hit rate 0.33% among 360,000;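 active means activation above the run's mean compound activation plus 3 SD, cut at about 16% in these data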;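 further: peak over basal fluorescence ratio within a 140 s kinetic read after compound addition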
CHO-K1 Ca PAM: nonselective activator or artifact in parental CHO-K1 calcium assay; ATP EC20, Fluo-8 calcium fluorescence; 0% at ATP EC20, 100% at ATP max; activation, % at 3 µM; hit rate 0.02% among 360,000; AID 602247;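 active means activation above the run cutoff, the mean activation of all test compounds plus 3 SD, cut at about 40% in these data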;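 further: peak over basal fluorescence ratio in a 140 s read after ATP addition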
CHRM1 antagonist: human CHRM1 antagonism | P11229 | CHO-K1 hM1, Fluo-8 calcium fluorescence, ACh EC80 antagonist | inhibition, % at 3 µM | hit rate 1.3% among 360,000 | AID 588852;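 active means percent inhibition above its own plate's cutoff, namely the mean of that plate's compound wells plus 3 SD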;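 further: peak over basal fluorescence ratio during 140 s after agonist addition; 0% = ACh EC80 plus DMSO and 100% = DMSO alone without agonist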
CHO-K1 Ca antag: M1 antagonist counterscreen hit in parental CHO-K1 cells; ATP-induced calcium, Fluo-8 fluorescence; inhibition, % at 3 µM; hit rate 0.6% among 360,000; AID 602250;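 active means inhibition above a per-plate cutoff, the plate's mean sample inhibition plus 3 SD, cut at about 24% in these data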;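 further: 0% = DMSO plus EC80 ATP and 100% = DMSO alone without ATP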
Starred values were filed as active, the others as inactive; nt = no result given. Most compounds without a hit are left out; they make up all but 2.4% or so of the library.

SMILES	M1 PAM	M1 ag parental	M1 ag	CHO-K1 Ca PAM	CHRM1 antagonist	CHO-K1 Ca antag
C[C@@H]1CN([C@@H](C)CO)C(=O)c2cc(C#Cc3ccccc3)cnc2O[C@@H]1CN(C)Cc1ccccn1	-0.9	0.2	-6.6	-5.2	5.1	2.3
CCc1ccc(C(=O)C[n+]2cccc3cc(OC)ccc32)cc1	-28.7	-0.5	-8.9	7.6	59.4*	3.0
CC(=O)c1ccc(NS(=O)(=O)c2ccc(C)cc2)cc1	-4.2	-0.2	-2.8	-5.7	-11.6	26.8*
Cn1c(SCc2ccccc2Cl)nnc1-c1cnccn1	2.4	-0.1	-6.5	-5.5	0.9	23.8*
Cc1ccc(/C=C/c2onc(C)c2S(=O)(=O)N2CCC(C(=O)N3CCCCC3)CC2)cc1	11.7	0.5	-4.4	26.1	-16.9	-10.7
O=C(O)CC(Cc1ccccc1)c1ccc2c(c1)OCO2 (stereo unspecified)	-1.4	-0.2	-4.1	-9.6	13.1	32.7*
CCOC(=O)c1sc(NC(=O)Nc2ccccc2)cc1C	-17.4	16.8*	-3.1	-0.5	32.8	29.1*
O=C(NC(NC(=S)Nc1ccccc1Cl)C(Cl)(Cl)Cl)c1cccc(Cl)c1 (stereo unspecified)	-12.7	14.2	4.8	-0.8	22.2	23.9*
CN(C)c1ccc(CNc2ncnc3sccc23)cc1	-6.2	10.0	-8.0	-16.0	10.5	25.3*
COc1ccc(C(=O)C[n+]2ccc3c(c2)nc(-c2ccccc2)n3C)cc1	-22.0	-0.4	-12.4	-5.0	56.8*	-2.3
Cc1nc2ccc(S(=O)(=O)Nc3cccc(-c4nc5cccnc5s4)c3)cc2s1	-16.4	5.5	3.0	-8.5	23.7	30.0*
CCC1CCCCN1CCCNC(=O)CC1Oc2ccccc2NC1=O (stereo unspecified)	-8.5	-0.2	-13.1	-0.1	16.7	3.4
CCc1nc2ccc(C(=O)NCc3ccccc3OC)cn2c1N(CCC(C)C)CCN(C)C	-21.4	0.7	42.4*	-8.5	39.1*	-8.8
CCCCN(C(=O)c1ccc(Cl)cc1)C1CC2CCC(C1)N2C (stereo unspecified)	-18.8	0.8	-10.1	-9.5	28.3*	11.7
CN1C(=O)/C(=C/c2cc(C(C)(C)C)c(O)c(C(C)(C)C)c2)NC1=S	4.5	-0.1	-8.2	18.7	-12.9	-13.5
CCOc1ccc(NS(=O)(=O)c2ccc(C(=O)N3CCCCCC3)cc2)cc1	-7.4	15.4*	21.7*	-9.3	6.3	-7.5
CCOc1ccccc1OC(=O)c1ccco1	3.1	-0.3	-1.4	-5.7	11.6	27.3*
Cn1c(CCN2CCCCC2)nc2cc(NC(=O)COc3ccc(Cl)cc3)ccc21	-12.4	0.3	-5.2	16.7	10.5	-6.0
O=C(NNC(=O)c1ccccc1O)c1ccc(Cl)c(S(=O)(=O)N2CCc3ccccc32)c1	-5.5	9.9	2.1	-11.3	38.0*	39.9*
CC(=O)c1ccc(NS(=O)(=O)c2ccc(C(C)(C)C)cc2)cc1	-4.8	7.0	-3.1	3.0	9.3	-4.6
C[C@H](CO)N1C[C@H](C)[C@@H](CN(C)S(=O)(=O)c2cn(C)cn2)Oc2ccc(NC(=O)Nc3ccccc3)cc2C1=O	5.0	-0.1	-5.3	0.5	-1.8	-6.9
O=C(NCC1CCCO1)c1cn(Cc2ccccc2)nc1-c1ccc(Cl)cc1 (stereo unspecified)	-2.5	0.7	-4.9	2.1	5.8	-9.4
CC1Sc2ccc(S(=O)(=O)N3CCC(C(=O)NCCc4ccccc4)CC3)cc2NC1=O (stereo unspecified)	-4.5	8.5	-0.1	2.3	6.3	-3.1
O=C1CCC(=O)N1c1nc2n(n1)C(c1ccccc1)C=C(c1ccc(Br)cc1)N2 (stereo unspecified)	3.8	0.9	-2.1	5.9	0.6	2.5
CC(C)C[C@H]1CNC(=S)N1CC1CCN(CCCC2CCCCC2)CC1	-30.6	0.7	-11.7	-0.8	83.0*	7.6
SMILES	M1 PAM	M1 ag parental	M1 ag	CHO-K1 Ca PAM	CHRM1 antagonist	CHO-K1 Ca antag
CC(C)C[C@H]1CN=C(N(C)C)N1CCc1cccc(F)c1	-4.2	0.4	-12.6	-12.1	6.3	-14.5
CCOC(=O)Cc1csc(NC(=O)c2ccc(NC(C)=O)cc2)n1	5.7	0.8	-0.9	10.0	-4.1	-14.9
CCCC[n+]1ccn(-c2nc3ccccc3nc2[N-]S(=O)(=O)c2ccccc2)c1	-7.1	0.1	19.1*	21.1	-6.9	-8.0
O=C(NC(=S)Nc1ccc(CN2CCCCC2)cc1)c1cccc(OCc2ccccc2)c1	-27.0	2.1	-8.3	23.3	96.2*	-5.4
CN(C)CCCN(Cc1ccccc1)C(=S)NCc1ccccc1	3.2	3.8	-3.8	17.5	1.9	-15.2
Cc1c(NC(=O)c2cc(CC(C)C)on2)c(=O)n(-c2ccccc2)n1C	10.9	-0.1	-12.5	16.6	-24.2	1.6
O=C(NCCN1CCN(c2ccccc2)CC1)Nc1ccc(Cl)cc1	1.8	15.7*	-0.9	3.2	-3.3	-17.4
Cc1ccc(OC(=O)CCS(=O)(=O)c2ccc(C)cc2)cc1	25.3*	-0.2	-2.4	1.9	-26.7	-8.8
C[C@H](CO)N1C[C@H](C)[C@@H](CN(C)S(=O)(=O)c2cccs2)Oc2ccc(NC(=O)NC3CCCCC3)cc2C1=O	-32.7	0.4	-10.8	12.9	44.3*	-7.8
CCC1CCCCN1CCCNC(=O)Cn1ncc2c(C)n(Cc3ccccc3Cl)c(C)c2c1=O (stereo unspecified)	-30.2	-0.1	-14.2	2.6	44.4*	-2.0
CC1(C)C[C@H]2C3=CCC4[C@@]5(C)CC[C@H](O[C@@H]6O[C@H](C(=O)O)[C@@H](O)[C@H](O)[C@H]6O)[C@@](C)(CO)C5CC[C@@]4(C)[C@]3(C)C[C@H](O)[C@@]2(CO)[C@@H](O)[C@@H]1O (stereo partly specified)	9.3	0.1	-4.1	-0.4	-3.8	-1.9
O=C(CSc1ccccc1)Nc1ccc2c(c1)C(=O)NC2=O	6.8	1.2	0.1	5.3	-7.0	0.7
COc1cccc(CC(=O)NNC(=O)c2c(-c3ccccc3)noc2C)c1	3.2	0.0	-2.0	-3.0	1.5	0.2
CCOC(=O)[C@]12CCC=C1N(Cc1ccco1)C(=O)[C@H](CC(=O)N1CCCCC1)C2	nt	0.6	nt	2.8	nt	-16.9
COc1ccccc1Nc1c2c(nc3ccccc13)CCC2	-2.5	4.4	-7.8	16.2	4.7	-35.4
Cc1ccc(/C=N/NC(=O)c2nnn(-c3nonc3N)c2-c2cccs2)cc1	13.3	33.1*	68.8*	29.6	6.2	0.5
O=C(Nc1ccccc1)c1ccccc1OCC(O)CN1C(=O)c2ccccc2S1(=O)=O (stereo unspecified)	-14.0	4.4	-2.5	2.7	49.9*	11.1
CSCCC(NC(=O)c1ccc(Cl)c([N+](=O)[O-])c1)C(=O)N1CCN(C/C=C/c2ccccc2)CC1 (stereo unspecified)	-1.9	-0.2	20.4*	5.4	2.4	-10.8
